Bioassay records: PubChem BioAssay, Broad Institute
CFTR F508del cor: correctors of CFTR F508del function in bronchial epithelial cells. CFBE cells, YFP halide quenching; stimulated with forskolin plus potentiator P3; % fluorescence drop versus neutral controls. activity (quench increase), % at 7.58 µM. 350,000 compounds, 0.36% hits. AID 720511;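 active = mean added fluorescence quench of at least 8% versus neutral control, with both replicates also reaching 8%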;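 also: cells transiently co-express mutant CFTR-F508del with the halide-sensitive YFP; corrector assay measuring rescue of mutant channel to the surface after 24 h compound exposure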
ALR H2O2 inh: inhibitors of human sulfhydryl oxidase ALR. P55789. purified ALR, DTT oxidation, H2O2 HRP-luminol luminescence. inhibition, % (no concentration beside the values). 290,000 compounds, 3.8% hits. AID 485317;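 active = mean replicate inhibition above about 79%, with every replicate also reaching it, limit read from the data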
PglD inh: inhibitors of Campylobacter jejuni PglD acetyltransferase; purified PglD enzyme, DTNB colorimetric CoA detection; inhibition, % at 12.5 µM; 360,000 compounds, 0.098% hits; AID 602405; in the data active = inhibition above about 16%, passing the limit was not always enough
Casp6 inh: caspase-6 (human) enzyme inhibition. AID 686996. P55212. 350,000 compounds, 0.53% hits. inhibition, % at 12.5 µM. purified caspase-6, Z-VEID-R110 cleavage fluorescence;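 active = mean inhibition across replicates at least about 35%, with every replicate also reaching that limit, limit read from the data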;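 also: 0% = median of neutral control wells and 100% = no fluorescence left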
Target sequence (P55212 24-179 limits assumed): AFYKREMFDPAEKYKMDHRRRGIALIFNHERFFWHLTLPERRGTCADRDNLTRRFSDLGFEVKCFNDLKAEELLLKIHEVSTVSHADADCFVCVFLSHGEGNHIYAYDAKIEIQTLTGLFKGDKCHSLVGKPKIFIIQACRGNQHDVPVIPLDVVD
Target sequence (P55212 194-293 limits assumed): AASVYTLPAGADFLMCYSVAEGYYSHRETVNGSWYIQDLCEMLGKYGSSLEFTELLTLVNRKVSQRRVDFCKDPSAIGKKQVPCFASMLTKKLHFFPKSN
NSD2 HMT inh: blocks human histone methyltransferase NSD2; AID 743445; NSD2 peptide methylation, AlphaScreen, 120 min; inhibition, % at 12.5 µM; 310,000 compounds, 0.54% hits; in the data active = inhibition above about 50%
HIV Env fusion: inhibitors of HIV Env-mediated cell fusion; HeLa-JRFL Env/CEM21 cell fusion, luciferase; inhibition, % at 12.3 µM; 360,000 compounds, 1.1% hits; AID 651610;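 active = mean replicate inhibition score of at least 50 and every replicate individually at or above 50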;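 also: 0% = plate neutral controls and 100% = maraviroc near 300 nM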
* marks the source's active call; other numbers are inactive results; · = not tested or not shown; [ ] = dose if it differs, or a comment. Compounds with a hit are over-represented: about 4.1% of the library has one in this group of screens.

SMILES | CFTR F508del cor | ALR H2O2 inh | PglD inh | Casp6 inh | NSD2 HMT inh | HIV Env fusion
CCC(=O)N1CCN=C1SCc1ccccc1Cl | -2 | 100* | 4 | 0 | · | -13
O=C(C[C@@H]1C[C@H]2c3cc(NS(=O)(=O)c4ccc(F)cc4)ccc3O[C@H]2[C@H](CO)O1)NCc1ccc(Cl)cc1 | 5 | · | 0 | 0 | · | -83[16.7 µM]
Cn1c(SCc2cccc3ccccc23)nnc1-c1ccco1 | · | 52 | 1 | · | 6 | ·
C[C@@H](O)C#Cc1cnc2c(c1)C(=O)N([C@@H](C)CO)C[C@H](C)[C@@H](CN(C)CC1CCOCC1)O2 | -1 | · | 3 | 0 | · | -9[16.7 µM]
C=CC1CN(S(=O)(=O)c2ccc(Br)cc2)C(=O)N1c1ccc(Br)cc1 (stereo unspecified) | 4 | · | 1 | 0 | · | 7[16.7 µM]
COC(=O)C[C@@H]1CC[C@H]2[C@@H](COc3ccc(NS(C)(=O)=O)cc3C(=O)N2C)O1 | -2 | · | -3 | · | · | 10[16.7 µM]
Cn1cnc(CCNC(=O)C[C@@H]2CC[C@H]3[C@@H](COC[C@@H](O)CN3C(=O)Nc3ccc(F)cc3)O2)c1 | 0 | · | -1 | 0 | · | ·
c1ccc2c(Nc3ccc4c(c3)OCCO4)c3c(nc2c1)CCC3 | -4 | 80* | · | 2 | 8 | 21
NC(=O)c1ccsc1NC(=O)COC(=O)C1CCCN1C(=O)c1cccs1 (stereo unspecified) | · | 97* | · | · | · | ·
CC(=O)Nc1ccc(SCC(=O)c2cc(C)ccc2C)cc1 | -1 | 98* | -2 | 2 | -1 | -9
O=C(C[C@@H]1C[C@H]2c3cc(NC(=O)Nc4ccc(C(F)(F)F)cc4)ccc3O[C@H]2[C@H](CO)O1)NCc1ccc(Cl)cc1 | 3 | · | -4 | -3 | · | 19[16.7 µM]
COc1ccc(NC(=O)Nc2ccc3c(c2)C(=O)N([C@H](C)CO)C[C@@H](C)[C@@H](CN(C)Cc2ccncc2)OCCCC[C@@H](C)O3)cc1 | 0 | · | 3 | -2 | · | -1[16.7 µM]
COc1cc(C(=O)Nc2ccc(C)cc2)c2ccccc2n1 | 11* | 1 | -4 | 3 | -2 | -340
CCc1nnc(NC(=O)CSc2nnc(CNc3ccc(Cl)cc3)o2)s1 | · | 99* | 0 | · | · | ·
CCOc1ccc(S(=O)(=O)NCCC(=O)N2CCN(c3ccccc3O)CC2)cc1 | -1 | 98* | 2 | 1 | 0 | 2
Cc1c(OCC(=O)NCCN2CCOCC2)ccc2c3c(c(=O)oc12)CCC3 | 11* | -1 | -2 | · | -4 | -2
O=C(CSCc1ccc(F)cc1)NC1CCCC1 | · | -4 | 4 | · | 3 | ·
CCSc1nnc(NC(=O)CSc2sc3c(O)cc(=O)[nH]c3c2C#N)s1 | -1 | 70 | 5 | 44* | 33 | 7
O=C(Cn1cnc([N+](=O)[O-])n1)c1ccccc1 | 2 | -52 | 10 | -3 | 8 | -23
COc1ccccc1-c1ccc2c(c1)O[C@H](CN(C)S(=O)(=O)c1ccc(F)cc1)[C@H](C)CN([C@H](C)CO)S2(=O)=O | 3 | · | 5 | 0 | · | ·
CCc1nc(SCC(=O)Nc2ccc(N(C)C)cc2)n[nH]1 | -1 | 98* | 1 | -1 | 1 | -8
Cc1ccc(S(=O)(=O)N[C@H]2CC[C@@H](CCNC(=O)C3CC3)O[C@H]2CO)cc1 | 1 | · | -3 | -1 | · | -11[16.7 µM]
CCCCNCCCOc1cc(Cl)ccc1Cl | · | · | · | · | 7 | ·
C[C@@H]1CCCCO[C@@H](CN(C)CC2CCCCC2)[C@@H](C)CN([C@@H](C)CO)C(=O)c2cc(NC(=O)NC3CCCCC3)ccc2O1 | -1 | · | 3 | · | · | 21[16.7 µM]
O=C(O)CCCCN1C(=O)/C(=C\c2ccc(OCc3ccccc3)c(OCc3ccccc3)c2)SC1=S | -2 | -8 | -1 | 72* | 6 | -61
Fc1ccc(-c2n[nH]c(=S)n2Cc2ccccc2)cc1 | · | 5 | 6 | -1 | 1 | ·
CCN1C(=O)c2ccc(C(=O)Nc3ccc(O)cc3C)cc2C1=O | 0 | 99* | 2 | -5 | · | -4
NC(=S)Nc1ccc(Oc2ccc(NC(N)=S)cc2)cc1 | 2 | 99* | -9 | -7 | 4 | ·
